The list is not random: actives were taken first. Their share in the collection is about 27%.
sEH inh = soluble epoxide hydrolase (human) inhibition; P34913; recombinant human sEH enzymatic activity assay; 91,000 compounds, 0.34% hits; inhibition, % at 2 µM; in the data active = inhibition above about 80%
CYP2C19 act = activators of human cytochrome P450 2C19. activation factor at 5 µM. P33261. recombinant CYP2C19, luciferin-H EGE luminescence; hits give high values; 0 = fully inhibited enzyme, 1 = untreated enzyme. 96,000 tested, under 10 active;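 active = activation factor of at least 2 at 5 µM in the primary screen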;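 note: 0 = wells with 2.5 mM tranylcypromine and 1 = vehicle-only wells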
Target sequence (P33261 whole entry, looked up): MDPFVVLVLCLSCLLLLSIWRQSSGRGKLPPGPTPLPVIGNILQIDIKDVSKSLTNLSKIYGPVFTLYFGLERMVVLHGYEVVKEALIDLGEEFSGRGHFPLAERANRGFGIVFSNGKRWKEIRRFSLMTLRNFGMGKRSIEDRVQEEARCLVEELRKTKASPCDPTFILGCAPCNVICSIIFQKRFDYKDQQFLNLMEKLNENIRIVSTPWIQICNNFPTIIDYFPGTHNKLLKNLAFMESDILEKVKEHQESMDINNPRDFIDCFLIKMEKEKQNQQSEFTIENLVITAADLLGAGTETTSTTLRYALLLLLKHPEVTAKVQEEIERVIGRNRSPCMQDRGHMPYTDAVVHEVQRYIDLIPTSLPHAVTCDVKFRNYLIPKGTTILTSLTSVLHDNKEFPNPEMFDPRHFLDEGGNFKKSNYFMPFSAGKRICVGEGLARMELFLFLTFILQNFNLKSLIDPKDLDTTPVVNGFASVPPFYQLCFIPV
CYP2C19 inhib = blocks human cytochrome P450 2C19. AID 778. inhibition, % at 5 µM. P33261. CYP2C19 Supersomes, luciferin-H EGE luminescence, 30 min. 96,000 compounds, 21% hits;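 active = CYP2C19 inhibition above a set limit at 5 µM in the primary screen, cut at about 50% in these data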;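 note: plate controls were negative control wells for no effect and 2.5 mM tranylcypromine positive control for full effect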
CYP2C9 inhib = blocks human cytochrome P450 2C9. P11712. CYP2C9 Supersomes, luciferin-H conversion, luminescence. inhibition, % at 5 µM. 96,000 compounds, 20% hits;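 active = blocking of liver enzyme CYP2C9 beyond about 50% at 5 µM, limit read from the data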
sEH act = increases human soluble epoxide hydrolase activity; P34913; purified human sEH enzymatic activity, activator screen; activation, % at 2 µM; 91,000 compounds, 0.04% hits; AID 717; in the data active = activation above about 37%
CYP2C9 act = CYP2C9 (human) activation | P11712 | recombinant CYP2C9, luciferin-H conversion, luminescence; hits give high values; factor 1 = untreated enzyme, 0 = blocked | activation factor at 5 µM | 96,000 compounds, 1.4% hits | AID 1024;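 active = activation factor of 2 or more for CYP2C9 at a 5 µM dose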;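 note: 0 = sulfaphenazole-blocked wells and 1 = vehicle-only wells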
* marks the source's active call; other numbers are inactive results.

For CCNC(=O)n1nccc1C(C)Oc1cccc(C(F)(F)F)c1 (stereo not given) the results were sEH inh -4, CYP2C19 act 0.4, CYP2C19 inhib 56*, CYP2C9 inhib 26, sEH act 3 and CYP2C9 act 0.7.
Cc1ccc(Nc2nc(-c3c(C)nc4ccccn34)cs2)cc1 was read as sEH inh -8, CYP2C19 act 0.3, CYP2C19 inhib 67*, CYP2C9 inhib -92, sEH act 10 and CYP2C9 act 1.9.
Screening CCCCn1c(SCc2nc3ccccc3s2)nc2cc(S(N)(=O)=O)ccc21 returned sEH inh -4, CYP2C19 act 0.8, CYP2C19 inhib 17, CYP2C9 inhib 73*, sEH act 3 and CYP2C9 act 0.3.
Cn1cc(-c2nnnn2-c2cccc(C(F)(F)F)c2)c(C(F)(F)F)n1 was read as sEH inh 3, CYP2C19 act 0, CYP2C19 inhib 98*, CYP2C9 inhib 42, sEH act -1 and CYP2C9 act 0.6.
CCCCOc1cccc(/C=N/NC(=O)c2csc(C)c2C)c1 was read as sEH inh 82*, CYP2C19 act 1.1, CYP2C19 inhib -9, CYP2C9 inhib -2, sEH act -82 and CYP2C9 act 1.
Screening COc1ccccc1N=C1SC(C(=O)Nc2ccc(F)cc2)CC(=O)N1C (stereo not given) returned sEH inh 5 and sEH act -5.
For Oc1ccccc1-c1cc(-c2ccccc2Cl)[nH]n1 the results were sEH inh 3, CYP2C19 act 0.8, CYP2C19 inhib 16, CYP2C9 inhib 45, sEH act 1 and CYP2C9 act 0.6.
Screening CCC(C)(C)NC(=O)CN(C(=O)CNS(=O)(=O)c1ccc(C)cc1)c1ccc2c(c1)OCCO2 returned CYP2C19 act 0.7, CYP2C19 inhib 29, CYP2C9 inhib 54* and CYP2C9 act 0.5.
Screening COc1ccccc1CNC(=O)c1c(N)n(CCCN2CCOCC2)c2nc3ccccc3nc12 returned sEH inh -108, CYP2C19 act 0.7, CYP2C19 inhib 32, CYP2C9 inhib 34, sEH act 117* and CYP2C9 act 0.7.
CCN1C(=O)/C(=C/N(C)c2ccccc2)OC1=S was read as sEH inh 6, CYP2C19 act 0.2, CYP2C19 inhib 79*, CYP2C9 inhib 53*, sEH act -3 and CYP2C9 act 0.5.
`Cc1cccc(/C=N/n2c(C)cc(C)c(C#N)c2=O)c1` gave sEH inh 1 and sEH act 0.
`Cc1ccc(NC(=O)CSc2nnc(C)n2-c2ccccc2)cc1` gave sEH inh 1 and sEH act 4.
Screening CC1=C(C(N)=O)C(c2cccc(O)c2)n2nc(CCCO)nc2N1 (stereo not given) returned sEH inh 5, CYP2C19 act 1.2, CYP2C19 inhib -17, CYP2C9 inhib -8, sEH act -6 and CYP2C9 act 1.1.
`CCOC(=O)c1sc2nc(CC(=O)OC)nc(NCc3ccc(Cl)cc3)c2c1C` gave sEH inh 4, CYP2C19 act 0.9, CYP2C19 inhib 7, CYP2C9 inhib 7, sEH act -7 and CYP2C9 act 0.9.
Screening O=C(COc1ccccc1Cl)N1CCN(c2ccc(F)cc2)CC1 returned sEH inh 10, CYP2C19 act 0.2, CYP2C19 inhib 82*, CYP2C9 inhib -29, sEH act -8 and CYP2C9 act 1.3.
Screening COc1ccc(C2(CN(C(C)=O)C(C)=O)CCCC2)cc1OC returned sEH inh -8, CYP2C19 act 0.5, CYP2C19 inhib 52*, CYP2C9 inhib 31, sEH act 6 and CYP2C9 act 0.7.
`CCOC(=O)C1CCN(C(c2cccc(OC)c2)c2sc3nc(C)nn3c2O)CC1` (stereo not given) gave CYP2C19 act 0.1, CYP2C19 inhib 87*, CYP2C9 inhib 19 and CYP2C9 act 0.8.
Cc1ccc(OCCCC(=O)Nc2ccc(N3CCOCC3)cc2)c(C)c1 was read as sEH inh 37, CYP2C19 act 1.1, CYP2C19 inhib -5, CYP2C9 inhib -3, sEH act -37 and CYP2C9 act 1.
For Cc1ccc(-c2nn(C)c(=O)c3ccccc23)cc1S(=O)(=O)N1CCOCC1 the results were sEH inh 3 and sEH act -3.
`O=C(NCc1cccnc1)/C(=C/c1ccc(-c2ccc(Cl)cc2)o1)S(=O)(=O)c1ccccc1` gave sEH inh -3, CYP2C19 act 0.3, CYP2C19 inhib 67*, CYP2C9 inhib 49, sEH act 6 and CYP2C9 act 0.5.
CCOC(=O)CC1=C(C(=O)OCC)C(c2ccncc2)C(C#N)=C(N)O1 (stereo not given) was read as CYP2C19 act 0.2, CYP2C19 inhib 79*, CYP2C9 inhib 59* and CYP2C9 act 0.4.
`CCNCC(O)COCC(O)CNCC` (stereo not given) gave sEH inh 0, CYP2C19 act 1, CYP2C19 inhib 5, CYP2C9 inhib 6, sEH act 2 and CYP2C9 act 0.9.
For CCCNS(=O)(=O)c1ccc(OCC(=O)NCc2ccco2)cc1 the results were sEH inh 3, CYP2C19 act 1, CYP2C19 inhib 4, CYP2C9 inhib 33, sEH act -2 and CYP2C9 act 0.7.
`O=C(COC(=O)c1ccco1)Nc1ccc(Br)cc1` gave sEH inh -5, CYP2C19 act 0.7, CYP2C19 inhib 25, CYP2C9 inhib 37, sEH act 7 and CYP2C9 act 0.6.
Screening Nn1c(Cc2cccc3ccccc23)nnc1SC1CCOC1=O (stereo not given) returned CYP2C19 act 0.4, CYP2C19 inhib 55*, CYP2C9 inhib -191 and CYP2C9 act 2.9*.
`COc1ccc(C2C(C(C)=O)=C(O)C(=O)N2CCc2ccccc2)c(OC)c1` (stereo not given) gave sEH inh -5, CYP2C19 act 0.9, CYP2C19 inhib 10, CYP2C9 inhib 49, sEH act 6 and CYP2C9 act 0.5.
For CSCCC1NC2(C(=O)Nc3c(C)cc(Cl)cc32)[C@@H]2C(=O)N(C3CCCC3)C(=O)[C@H]12 (stereo not given in full) the results were sEH inh 10, CYP2C19 act 0.5, CYP2C19 inhib 50, CYP2C9 inhib 60*, sEH act -7 and CYP2C9 act 0.4.
O=C(c1ccccc1)N1CCN(S(=O)(=O)N2CCCCC2)CC1 was read as sEH inh 12, CYP2C19 act 0.1, CYP2C19 inhib 87*, CYP2C9 inhib 49, sEH act -13 and CYP2C9 act 0.5.
`CC(=O)Nc1c(C(=O)N2CCCCCC2)cnn1-c1ccccc1Cl` gave sEH inh 6 and sEH act -3.
Cc1cccc(-c2nc(=S)c3c(o2)CCCC3)c1 was read as sEH inh 5, CYP2C19 act 0.9, CYP2C19 inhib 14, CYP2C9 inhib -146, sEH act -3 and CYP2C9 act 2.5*.
For CC(C)c1nnc(NC(=O)CCC(=O)NC2CCCCCCC2)s1 the results were sEH inh 1, CYP2C19 act 0.9, CYP2C19 inhib 5, CYP2C9 inhib 26, sEH act 0 and CYP2C9 act 0.7.

High-throughput results deposited in PubChem by several laboratories.
